Source: PubChem BioAssay
IMPase Li cell – qHTS Assay for Identifying the Cell-Membrane Permeable IMPase Inhibitors: Potentiation with Lithium; CHO-M1 cells, IP1 TR-FRET (IP-One), carbachol + lithium; hit rate 0.35% among 210,000; Potency, µM (highest dose often 59.4 µM), hits mostly inhibitors; AID 1457, 2008;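 also: IP1 builds up when IMPase is blocked and the TR-FRET signal falls; nearly all actives have a fitted effect of over 50% in size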
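Test compounds were applied to CHO-M1 cells previously cultured for 16–30 h at 2000 per well. A small lithium amount accompanied them; after 30 min at 37C, IP1 was quantified by TR-FRET.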
GCN5L2 inh – qHTS Assay for Inhibitors of GCN5L2; Histone acetyltransferase KAT2A (Homo sapiens), Q92830; GCN5L2 HAT assay, ThioGlo1 CoA-SH fluorescence; Potency, µM (titrated, usually from 58.9 µM), actives largely listed as inhibitors; hit rate 0.21% among 390,000
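GCN5L2 (20 nM) in 50mM HEPES pH 7.5, 0.1mM EDTA, 0.01% Tween-20 preincubated 15 min with compounds at room temperature. Reaction started with H3(1-25) 75uM, acetyl-CoA 70uM, ThioGlo1 50uM; CoA-thiol fluorescence (Ex340/Em540) read at 0 and 20 min.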
KDM4E inh – qHTS Assay for Inhibitors of Human Jumonji Domain Containing 2E (JMJD2E). Lysine-specific demethylase 4E (Homo sapiens), B2RXH2. JMJD2E catalytic domain, FDH-coupled NADH fluorescence (FDH is formaldehyde dehydrogenase). Potency, µM (titrated, usually from 57.1 µM), actives largely listed as inhibitors. hit rate 1.6% among 230,000. AID 2147, 2009; active = well fitted inhibition curve with a large enough effect, not every such curve was filed as active; inconclusive = small, poorly fitted or top-dose-only effect, or another doubt; inactive = no such curve, though single readings can be large or run the other way; also: nearly all actives have a fitted effect of over 50% in size
Target sequence (B2RXH2 1-337 limits assumed): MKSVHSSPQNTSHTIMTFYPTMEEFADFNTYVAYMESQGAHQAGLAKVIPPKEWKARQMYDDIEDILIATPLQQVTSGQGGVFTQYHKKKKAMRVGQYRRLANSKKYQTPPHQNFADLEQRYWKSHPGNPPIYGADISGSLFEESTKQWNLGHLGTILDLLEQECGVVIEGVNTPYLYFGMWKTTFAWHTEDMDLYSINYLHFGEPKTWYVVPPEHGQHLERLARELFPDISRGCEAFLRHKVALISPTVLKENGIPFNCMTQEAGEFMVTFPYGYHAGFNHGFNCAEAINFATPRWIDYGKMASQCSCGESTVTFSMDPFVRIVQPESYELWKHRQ
NPSR antag – qHTS Assay for Antagonists of the Neuropeptide S Receptor: cAMP Signal Transduction; hit rate 1% among 220,000; CHO-NPSR cells, cAMP TR-FRET, antagonist mode; Q6W5P4; AID 1461, 2008; Potency, µM (series often up to 38.3 µM), usual class: inhibitors; also: nearly all actives have a fitted effect of over 50% in size
Epigenetic reg – Quantitative High-Throughput Screen for Regulators of Epigenetic Control. hit rate 0.2% among 280,000. Potency, µM (highest dose often 53.9 µM), hits mostly activators. AID 1865, 2009. murine LDR cells, GFP reporter derepression, 30 h; also: nearly all actives have a fitted effect of over 60% in size
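Readout is the number of GFP-expressing murine LDR cells, counted by cytometry following washing. Cells were treated with compound for 30 h at 37 C; the stably integrated CMV-GFP locus is normally silent.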
Sfp inh – qHTS Assay for Inhibitors of Bacillus subtilis Sfp phosphopantetheinyl transferase (PPTase); 4'-phosphopantetheinyl transferase ffp (Bacillus subtilis), Q9F4F7; Biochemical Sfp PPTase activity, qHTS; Potency, µM, actives largely listed as inhibitors; hit rate 3.5% among 310,000;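 also: the enzyme is Sfp with the accession as filed and its product quenches rhodamine fluorescence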
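Step 1, compound plus 15 nM Sfp-PPTase, 15 min, room temperature. Step 2, add rhodamine-CoA (5 uM) and BHQ-2-YbbR (12.5 uM). Step 3, read 525/598 nm fluorescence at 0 and 30 min.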
Numbers stand for hits; . = inactive; ? = inconclusive; / = no result given; ! = not confirmed by another sample; [ ] = another dose, or the depositor's remark. Shown are actives, neighbours in structure and some others; about 3.6% of the full set was active somewhere. Unless noted, calls follow the shape of the dose curve; as a rule, active = well fitted curve in the direction sought with a large enough effect; inconclusive = small, poorly fitted or top-dose-only effect, or another doubt; inactive = no such curve, though single readings can be large; an effect the other way counts as inactive or inconclusive.

SMILES	IMPase Li cell	GCN5L2 inh	KDM4E inh	NPSR antag	Epigenetic reg	Sfp inh
Cc1ccc(C)c(N(C)C(=O)c2cn(C)c(=O)c3ccccc23)c1	/	.	/	/	.	/
O=S(=O)(c1cccc(-c2n[nH]c(=S)o2)c1)N1CCOCC1	/	.	.	.	.	25µM
Cc1cc(=O)oc2c3c(cc(OCC(=O)NCC(=O)N[C@H](C(=O)O)C(C)C)c12)OC(C)(C)CC3	/	.	/	/	/	.
Cn1c2ccccc2c(=O)c2c(=O)n(Cc3ccco3)c(-c3ccc(Cl)cc3Cl)nc21	/	.	?	?	.	8.91µM
Cc1cccc(NC(=O)CSc2nc(-c3cccs3)cc(C(F)(F)F)c2C#N)c1	/	.	/	/	14µM	/
O=C(O)CN1C(=O)C2C3CC(C2C1=O)C1C(c2ccc(Cl)cc2)c2sc(=O)[nH]c2SC31 (stereo unspecified)	.	.	.	.	.	.
COC(=O)N/N=C/c1cc([N+](=O)[O-])cc(Br)c1O	.	.	.	.	.	.
Cc1noc(C)c1-c1ccc2ncnc(N3CCOCC3)c2c1	.	?	/	/	/	.
CC(C)(C)Cc1nnc(NC(=O)Cc2ccc([N+](=O)[O-])cc2)s1	.	.	.	.	.	40µM
CCOc1ccc(N2C(=O)C(=O)/C(=C(/O)c3ccccc3)C2c2ccccc2[N+](=O)[O-])cc1 (stereo unspecified)	/	.	.	.[7.67 µM]	.	?
CCOc1cc(OCC)cc(C(=O)NC(=S)Nc2cccc(C(F)(F)F)c2)c1	.	.	.	?	.	89µM
O=c1c2nc(Br)n([C@@H]3O[C@@H]4CO[P@@](O)(=S)O[C@H]4[C@H]3O)c2nc2[nH]c(-c3ccccc3)cn12	/	.	/	/	/	.
C/C=C/C=C/C(=O)N1CC2(CC(c3cccc(NC(=O)CCCCC)c3)=NO2)C[C@H]1C(N)=O (stereo partly specified)	/	.	.	.	.	22µM
COc1ccc(CC(=O)Nc2ccc(N3CCN(c4ccc(OC)cc4)CC3)c(C#N)c2)cc1	?	.	.	.	.	.
CC(=O)Nc1c(O)nc(SCC(=O)Nc2nnc(CC(C)C)s2)[nH]c1=O	.	.	.	.	.	.
CCCCC/C=C\C/C=C\CCCCCCCC(=O)NCCc1ccc(O)c(O)c1	.	/	.	/	?	.
O=C1C=CC(=O)N1c1ccc(Sc2ccc([N+](=O)[O-])cc2)cc1	/	?	.	.	.	8.9µM
Cc1ccc(/C=N/N=C2/NC(=O)C(CC(=O)N3CCOCC3)S2)cc1 (stereo unspecified)	.	.	.	.	.	39.8µM
Cc1ccc(N2C(=O)[C@@H]3C(c4cccnc4)=NO[C@@H]3C2=O)cc1	/	.	?	.	.	50.1µM
O=C(N/N=C/c1cccc([N+](=O)[O-])c1O)c1cccs1	.	.	4µM	.	.	.
O=C(Nc1ccccc1)c1snc2c(=O)[nH]cnc12	.	.	.	.	.	.
O=C1C2C3C=CC(CNS(=O)(=O)c4ccccc4)(O3)C2C(=O)N1c1ccc(Cl)cc1 (stereo unspecified)	.	.	.	.	.	25µM
N[C@H](C(=O)O)[C@@H]1[C@@H](C(=O)O)C1(F)F	.	.	15.8µM	/	.	89.1µM
COc1ccc(NC(=O)/C=C/c2ccc(Br)o2)cn1	.	.	?	.	.	25.1µM
Oc1ccccc1/C=N/n1c(-c2ccccc2)n[nH]c1=S	/	.	/	/	/	?
SMILES	IMPase Li cell	GCN5L2 inh	KDM4E inh	NPSR antag	Epigenetic reg	Sfp inh
CCC(=O)N1CCc2cc(S(=O)(=O)NCCC(=O)NC(C)c3ccccc3)ccc21 (stereo unspecified)	/	.	/	/	.	/
CN(/N=C/c1cc(Cl)cc(Cl)c1O)C(=S)NC(C)(C)C	/	.	32µM	.	.	.
CC(=O)Nc1ccc(S(=O)(=O)N2CCc3nc(-c4ccccc4)c4c(c3C2)CO[C@@H](C)C4)cc1	.	/	.[11.4 µM]	/	/	.
CC1(C)CC(Cc2nc(=S)[nH][nH]2)C(=O)O1 (stereo unspecified)	.	.	.	.	.	20µM
CCOc1ccc2nc(/N=C/c3c(C)[nH]n(-c4ccccc4)c3=O)sc2c1	.	.	.	.	.	10µM
COc1ccccc1C1C(C(=O)c2cc3ccccc3o2)=C(O)C(=O)N1c1cc(C)on1 (stereo unspecified)	/	.	/	/	/	.
c1ccc2c(c1)ncn2Cc1nnc2sc(-c3ccc4c(c3)OCO4)nn12	.	.	?	.	.	.
O=C(O)c1ccccc1Nc1cc(Cl)c2nonc2c1[N+](=O)[O-]	/	.	/	/	/	?
CCOC(=O)/C(C#N)=C1\C(=O)N(Cc2ccccc2)c2ccccc21	/	.	.	?	.	35µM
Cc1nc(C)c(CC(=O)N2CCc3c([nH]c4ccccc34)C2c2ccccn2)s1 (stereo unspecified)	.	.	?	.	.	.
Cc1cc(C(=O)CCl)c(C)n1Cc1ccco1	.	.	.	.	13µM	.
O=C(NCc1ccc(Cl)cc1)c1cc(-c2cccs2)on1	.	.	.	.	.	25.1µM
Cc1cc(C(=O)OCC(=O)NCCc2ccccc2)c2ccccc2n1	/	.	/	/	/	/
Cc1ccc(OCC(=O)N/N=C/C=C/c2ccco2)cc1C	.	.	.	.	?	45µM
COc1cccc(-c2nnc3n2N=C(c2ccc(OC)cc2OC)CS3)c1	/	/	/	/	/	44.7µM
Oc1cc2c(cc1O)[C@@H](c1ccccc1)CNCC2	.	.	.	.	.	20µM
CCOC(=O)CCCCC(=O)c1[nH]c(=O)[nH]c1Cn1ccnc1	.	.	.	.	.	79µM
Cc1ccc([N+](=O)[O-])cc1NC(=S)NC(=O)C(C)(C)C	.	.	.	.	.	.
Cc1onc(-c2ccccc2Cl)c1C(=O)NCc1nc(-c2ccccc2)no1	.	.	.	.	.	89µM
